How the values were obtained:
[1] = molecular target: T1, Aspartate--tRNA(Asp/Asn) ligase (Mycobacterium tuberculosis (strain ATCC 25618 / H37Rv)) (UniProt P9WFW3); test: Assay for Asp RNA synthetase-1 from Mycobacterium tuberculosis; type: functional; set-up: scale not given: direction of the effect not stated beside the values; settings: 30 µM; also: in the data most compounds retested in dose-response had high values
T1 sequence (whole entry): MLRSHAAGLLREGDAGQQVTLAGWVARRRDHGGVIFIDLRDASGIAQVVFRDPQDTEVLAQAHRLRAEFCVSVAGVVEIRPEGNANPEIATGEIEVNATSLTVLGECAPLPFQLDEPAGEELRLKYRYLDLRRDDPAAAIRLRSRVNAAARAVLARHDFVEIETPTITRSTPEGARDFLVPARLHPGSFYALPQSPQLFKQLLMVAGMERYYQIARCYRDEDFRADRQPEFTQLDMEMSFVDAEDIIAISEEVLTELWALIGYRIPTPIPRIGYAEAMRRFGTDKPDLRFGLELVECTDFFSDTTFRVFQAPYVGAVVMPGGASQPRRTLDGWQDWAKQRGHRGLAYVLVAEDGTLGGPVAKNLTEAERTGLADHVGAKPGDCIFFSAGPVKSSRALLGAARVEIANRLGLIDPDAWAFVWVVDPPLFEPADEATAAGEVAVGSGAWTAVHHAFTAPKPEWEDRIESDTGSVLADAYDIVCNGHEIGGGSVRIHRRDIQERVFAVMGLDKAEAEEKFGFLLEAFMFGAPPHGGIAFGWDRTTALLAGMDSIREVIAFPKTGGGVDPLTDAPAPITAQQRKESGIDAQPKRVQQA

[2] = molecular target: Shiga toxin 2 (Escherichia coli O157:H7) (UniProt P09385+P09386); test: E. coli 0.157:H7 Shiga Toxin SOP - stx2 screening assay; type: functional; set-up: scale not given: direction of the effect not stated beside the values; settings: 30 µM

Question: Which Percent Effect [1] does the source give for Cc1nc(C)n(CC2CN(c3ncnc4[nH]ccc34)CCO2)n1 (stereo unspecified) here?
Answer: 0.364%

Question: And the Percent Effect [2]?
Answer: -9.54%

Question: Which Percent Effect [1] does the source give for CCNC(=O)[C@@H]1C[C@H](NC(=O)c2cncnc2C)CN1CCCSC here?
Answer: -2.78%

Question: And the Percent Effect [2]?
Answer: -8.54%

Question: What does the source list for N#Cc1ccc(C(=O)N2CC[C@H]3[C@@H]2CCC(=O)N3c2cccnc2)cc1?
Answer: Percent Effect [1]: 2.4%; Percent Effect [2]: -9.02%

Question: With Cc1ccc(C(C)N(C)Cc2nc3c(cnn3C)c(=O)[nH]2)cc1 (stereo unspecified) as the molecule, how does the Percent Effect [1] read?
Answer: 1.46%

Question: And the Percent Effect [2]?
Answer: 12.8%

Question: How did the Percent Effect [1] turn out when CS(=O)(=O)NCC1CCCN(C(=O)Nc2cccnc2N2CCCC2)C1 (stereo unspecified) was run?
Answer: 6.08%

Question: What about the Percent Effect [2] of the same molecule?
Answer: -16.6%

Question: Which results are given for O=C(C1CCC1)N1CCn2c(COc3ncccn3)nnc2C1?
Answer: Percent Effect [1]: -0.503%; Percent Effect [2]: -1.29%

Question: How did the Percent Effect [1] turn out when CCn1nc(C)c2nnn(CC(=O)Nc3cccc(Cl)c3)c(=O)c21 was run?
Answer: -0.523%

Question: What about the Percent Effect [2] of the same molecule?
Answer: -43.6%

Question: Which Percent Effect [1] does the source give for Cn1cc(CN2CC[C@H]3C[C@H](c4nc(C5CC5)cs4)O[C@@H]3C2)cn1 here?
Answer: -0.624%

Question: And the Percent Effect [2]?
Answer: -28.1%

Question: Which Percent Effect [1] does the source give for Cc1ccc(C(=O)N2CCC3(CC2)COC(COc2ccccn2)C3)o1 (stereo unspecified) here?
Answer: 4.9%

Question: And the Percent Effect [2]?
Answer: 5.7%

Question: For O=C(c1ccc(OCC2CC2)nc1)N1CCCC(n2ccnc2)C1 (stereo unspecified), which Percent Effect [1] is on record?
Answer: -9.61%

Question: What about the Percent Effect [2] of the same molecule?
Answer: -43.4%

Question: Which Percent Effect [1] does the source give for COc1ncccc1NC(=O)c1cccc(C)n1 here?
Answer: 1.43%

Question: What about the Percent Effect [2] of the same molecule?
Answer: -22.7%

Question: With NS(=O)(=O)CCNC(=O)c1ccc(-c2ccc(F)cc2)cc1F as the molecule, how does the Percent Effect [1] read?
Answer: 16.3%

Question: What about the Percent Effect [2] of the same molecule?
Answer: -53.6%

Question: How did the Percent Effect [1] turn out when COc1ccccc1CC1CCCN(CC(N)=O)C1 (stereo unspecified) was run?
Answer: -3.29%

Question: And the Percent Effect [2]?
Answer: 28.2%

Question: Which Percent Effect [1] does the source give for CCc1nc(C2CCCN(C(=O)c3ccc4c(c3)nnn4C)C2)no1 (stereo unspecified) here?
Answer: 4.32%

Question: And the Percent Effect [2]?
Answer: -19.5%

Question: For COc1ccc(CCN2CCC(N3CCN(C)C3=O)CC2)cc1, which Percent Effect [1] is on record?
Answer: -1.97%

Question: What about the Percent Effect [2] of the same molecule?
Answer: 0.371%

Question: Which Percent Effect [1] does the source give for Cc1cnn(CCNCC(=O)NCC2(c3ccccc3)CCC2)c1 here?
Answer: 4.12%

Question: And the Percent Effect [2]?
Answer: 22.9%

Question: Cc1ccc(-c2noc(CN3CCOC(CN(C)C)C3)n2)cc1F (stereo unspecified) was tested. Which Percent Effect [1] did it give?
Answer: 3.61%

Question: What about the Percent Effect [2] of the same molecule?
Answer: 24.6%

Question: What does the source list for Cc1nc(C)n(CC2CCCN2Cc2nc3ccccc3n2C)n1 (stereo unspecified)?
Answer: Percent Effect [1]: -7.69%; Percent Effect [2]: 5.05%

Question: What does the source list for CS(=O)(=O)NCCCNC(=O)c1cccc(-n2cccc2)c1?
Answer: Percent Effect [1]: -2.88%; Percent Effect [2]: -28.3%

Question: Cc1ncsc1CCC(=O)N1CCCC[C@H](N(C)C)C1 was tested. Which Percent Effect [1] did it give?
Answer: -3.74%

Question: What about the Percent Effect [2] of the same molecule?
Answer: 3.62%

Question: Which Percent Effect [1] does the source give for COCCN1CCC(N(Cc2noc(C3CC3)n2)C(C)=O)C1 (stereo unspecified) here?
Answer: -1.46%

Question: And the Percent Effect [2]?
Answer: 29.5%

Question: How did the Percent Effect [1] turn out when CC(=O)c1cc(CC(=O)NCc2ccc(CN(C)C)cc2)cs1 was run?
Answer: 1.66%

Question: What about the Percent Effect [2] of the same molecule?
Answer: -38.2%

Question: How did the Percent Effect [1] turn out when Cc1noc(C)c1C(=O)NCC(c1ccc(F)cc1)N(C)C (stereo unspecified) was run?
Answer: 1.51%

Question: And the Percent Effect [2]?
Answer: 16%

Question: CC1=N[C@@]2(CC[C@@H]3CN(CC(=O)N(C)C)C[C@@H]32)C(=O)N1CC(C)C was tested. Which Percent Effect [1] did it give?
Answer: -0.203%

Question: What about the Percent Effect [2] of the same molecule?
Answer: -75.1%

Question: With Cc1cc(C)c(CNC(=O)N2CCCC2c2ccccc2)c(=O)[nH]1 (stereo unspecified) as the molecule, how does the Percent Effect [1] read?
Answer: -3.97%

Question: And the Percent Effect [2]?
Answer: -21.1%

Question: CN(C)S(=O)(=O)N1CCC(Oc2cnccn2)CC1 was tested. Which Percent Effect [1] did it give?
Answer: -9.05%

Question: What about the Percent Effect [2] of the same molecule?
Answer: -9.23%

Question: With Cn1ccc(CN2CCC(c3ccccc3)CC2)cc1=O as the molecule, how does the Percent Effect [1] read?
Answer: 4.58%

Question: And the Percent Effect [2]?
Answer: -3.12%

Question: Which results are given for CCN(c1ccc(C(=O)N2CCCC2)cc1)S(=O)(=O)CC?
Answer: Percent Effect [1]: 5.6%; Percent Effect [2]: -13.5%

— ChEMBL document CHEMBL3988442, “University of Dundee, Small-Polar-MMV Screening Library” (2021)
